Results: the supplement of paper PMC10849652
Of roughly 7,900 targets only a part is listed; those with a hit were picked by preference. About 0.6% of all pairs of compound and target were hits.

How the values were obtained:
Assay in all cases: log2 fold change, soluble protein after heating vs DMSO (PISA); higher = thermal stabilisation; K562 cells, 10 uM, 30 min; active = over 0.2 and 3.5 SD of the protein, either way, in both replicates (recomputed)
[1] = compound: CC[C@@H]1C(=O)N(C)c2cnc(Nc3ccc(C(=O)NC4CCN(C)CC4)cc3OC)nc2N1C1CCCC1
Procedure, shortened: (§1)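 Values are thermal stability changes relative to control samples and are taken from duplicates. They are stated as log2 fold changes. Before quantification by TMTpro 16plex LC-MS/MS with equalised channel sums, K562 cells at 2×10^6 cells/mL were treated with 10 μM compound for 30 min, heated in aliquots for 3 min across 48°C-58°C, pooled, extracted in PBS with 0.5% NP-40 at 4°C, and centrifuged at 21,000xg for 90 min to give the soluble supernatant.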

volasertib = compound: CC[C@@H]1C(=O)N(C)c2cnc(Nc3ccc(C(=O)N[C@H]4CC[C@H](N5CCN(CC6CC6)CC5)CC4)cc3OC)nc2N1C(C)C [volasertib]
Procedure, shortened: as §1

[2] = compound: CC[C@H](C)N1C=C(C2=C(C=C(C=C21)C3=CN=C(C=C3)N4CCNCC4)C(=O)NCC5=C(C=C(NC5=O)C)C)C
Procedure, shortened: as §1

epoxomicin = compound: CC[C@H](C)[C@@H](C(=O)N[C@@H]([C@@H](C)O)C(=O)N[C@@H](CC(C)C)C(=O)[C@]1(CO1)C)NC(=O)[C@H]([C@@H](C)CC)N(C)C(=O)C [epoxomicin]
Procedure, shortened: as §1

[3] = compound: CCn1c(C(=O)N(C2CC2)C2CC2)cc2c3c(ncn3C)c(Nc3cc(C)n(C)n3)nc21
Procedure, shortened: as §1

[4] = compound: CCn1cc(-c2ccnc3[nH]c(-c4cccc(CN(C)C)c4)cc23)c(-c2ccc(NC(=O)N(C)C)cc2)n1
Procedure, shortened: as §1

[5] = compound: CN(C)CC(=O)Nc1ccc2[nH]c(=O)c3ccccc3c2c1
Procedure, shortened: as §1

rosiglitazone = compound: CN(CCOC1=CC=C(C=C1)C[C@H]2C(=O)NC(=O)S2)C3=CC=CC=N3 (racemic) [rosiglitazone]
Procedure, shortened: as §1

[6] = compound: CN1C2=C(C3=C1C(=O)N(N=C3)CC4=CC(=CC=C4)N)SC(=C2)S(=O)C
Procedure, shortened: as §1

[7] = compound: CN1CCC(CNc2ccc3ncc(-c4cccc(OC(F)(F)F)c4)n3n2)CC1
Procedure, shortened: as §1

Measured: log2 fold change

PIP4P2 (UniProt Q8N4L2)
Sequence of UniProt Q8N4L2 (Q8N4L2 whole entry, looked up): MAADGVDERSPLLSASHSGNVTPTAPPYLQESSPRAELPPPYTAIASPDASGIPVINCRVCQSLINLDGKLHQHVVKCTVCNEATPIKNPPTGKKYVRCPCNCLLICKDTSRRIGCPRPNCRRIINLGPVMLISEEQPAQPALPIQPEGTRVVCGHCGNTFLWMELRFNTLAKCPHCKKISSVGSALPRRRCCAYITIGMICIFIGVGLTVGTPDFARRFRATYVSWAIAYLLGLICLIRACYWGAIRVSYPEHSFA
inactive: [1] -0.092 | volasertib -0.054 | [2] -0.07 | epoxomicin -0.192 | [3] 0.053 | [4] 0.004 | [5] -0.018 | rosiglitazone 0.008 | [6] -0.016
active: [7] -0.375

PIKFYVE (UniProt Q9Y2I7)
active: volasertib -0.499
inactive: [1] -0.182 | [2] 0.103 | epoxomicin -0.031 | [3] -0.049 | [4] -0.032 | [5] 0.032 | rosiglitazone 0.168 | [6] -0.05 | [7] -0.239

PSME4 (UniProt Q14997)
active: epoxomicin 0.35
inactive: [1] 0.076 | volasertib 0.038 | [2] 0.04 | [3] -0.014 | [4] -0.069 | [5] 0.02 | rosiglitazone 0.053 | [6] 0.001 | [7] -0.137

PSMC6 (UniProt P62333)
active: epoxomicin -0.312
inactive: [1] 0.033 | volasertib 0.178 | [2] -0.021 | [3] -0.012 | [4] 0.029 | [5] -0.03 | rosiglitazone -0.038 | [6] 0.009 | [7] 0.018

PDCD6IP (UniProt Q8WUM4)
inactive: [1] -0.219 | [2] 0.166 | epoxomicin 0.082 | [3] -0.097 | [4] -0.06 | [5] 0.116 | rosiglitazone 0.097 | [6] 0.043 | [7] -0.256
active: volasertib -0.694

POM121 (UniProt Q96HA1)
Sequence of UniProt Q96HA1 (Q96HA1 whole entry, looked up): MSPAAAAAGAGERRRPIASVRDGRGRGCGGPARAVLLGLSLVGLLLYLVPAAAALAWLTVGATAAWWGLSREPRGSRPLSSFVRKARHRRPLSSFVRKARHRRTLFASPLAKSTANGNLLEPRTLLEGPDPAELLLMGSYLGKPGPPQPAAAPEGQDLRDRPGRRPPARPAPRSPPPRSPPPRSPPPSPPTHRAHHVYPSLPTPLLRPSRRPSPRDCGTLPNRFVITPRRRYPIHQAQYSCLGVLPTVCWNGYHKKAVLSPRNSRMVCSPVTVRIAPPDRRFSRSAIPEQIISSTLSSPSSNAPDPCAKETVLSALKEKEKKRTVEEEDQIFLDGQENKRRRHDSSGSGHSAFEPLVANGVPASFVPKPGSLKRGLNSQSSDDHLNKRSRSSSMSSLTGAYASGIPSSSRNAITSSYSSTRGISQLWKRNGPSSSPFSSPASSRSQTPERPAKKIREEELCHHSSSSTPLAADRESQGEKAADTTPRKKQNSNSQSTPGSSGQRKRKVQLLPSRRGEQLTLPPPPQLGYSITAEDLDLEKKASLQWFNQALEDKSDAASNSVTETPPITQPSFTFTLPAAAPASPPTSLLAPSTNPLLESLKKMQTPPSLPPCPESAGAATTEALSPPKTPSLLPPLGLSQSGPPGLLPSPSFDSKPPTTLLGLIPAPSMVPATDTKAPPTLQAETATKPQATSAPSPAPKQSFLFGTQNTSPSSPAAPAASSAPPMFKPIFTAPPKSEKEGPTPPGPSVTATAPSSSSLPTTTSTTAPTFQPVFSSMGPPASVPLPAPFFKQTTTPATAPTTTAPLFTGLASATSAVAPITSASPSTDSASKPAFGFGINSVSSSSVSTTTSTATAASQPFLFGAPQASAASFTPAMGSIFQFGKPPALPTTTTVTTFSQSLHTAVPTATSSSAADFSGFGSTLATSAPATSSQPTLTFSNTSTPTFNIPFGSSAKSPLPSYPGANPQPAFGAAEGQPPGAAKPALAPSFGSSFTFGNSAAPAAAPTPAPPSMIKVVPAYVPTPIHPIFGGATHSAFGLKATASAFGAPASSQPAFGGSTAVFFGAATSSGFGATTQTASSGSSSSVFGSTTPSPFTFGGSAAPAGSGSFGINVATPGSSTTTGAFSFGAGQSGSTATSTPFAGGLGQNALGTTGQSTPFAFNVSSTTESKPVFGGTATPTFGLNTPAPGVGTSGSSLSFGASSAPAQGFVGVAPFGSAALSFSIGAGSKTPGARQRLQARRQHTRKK
inactive: [1] -0.017 | volasertib -0.027 | [2] 0.056 | epoxomicin -0.062 | [3] -0.037 | [4] 0.03 | [5] -0.071 | rosiglitazone 0.001 | [6] 0.137 | [7] -0.149

PIGT (UniProt Q969N2)
Sequence of UniProt Q969N2 (Q969N2 whole entry, looked up): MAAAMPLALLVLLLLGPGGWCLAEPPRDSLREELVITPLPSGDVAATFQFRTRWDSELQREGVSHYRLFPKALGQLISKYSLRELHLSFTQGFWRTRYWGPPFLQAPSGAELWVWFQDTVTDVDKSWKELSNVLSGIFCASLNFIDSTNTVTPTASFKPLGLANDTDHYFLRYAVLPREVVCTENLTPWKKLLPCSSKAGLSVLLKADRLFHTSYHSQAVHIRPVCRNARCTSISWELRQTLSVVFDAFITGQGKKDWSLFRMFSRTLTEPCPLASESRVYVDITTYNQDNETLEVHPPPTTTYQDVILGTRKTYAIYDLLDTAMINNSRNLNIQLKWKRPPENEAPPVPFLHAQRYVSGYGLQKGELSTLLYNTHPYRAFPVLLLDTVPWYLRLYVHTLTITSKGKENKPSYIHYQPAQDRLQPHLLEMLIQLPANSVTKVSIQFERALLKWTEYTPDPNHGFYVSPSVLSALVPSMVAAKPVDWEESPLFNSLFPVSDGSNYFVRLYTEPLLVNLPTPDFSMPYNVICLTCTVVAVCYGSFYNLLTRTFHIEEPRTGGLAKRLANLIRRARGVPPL
inactive: [1] 0.02 | volasertib -0.118 | [2] 0.035 | epoxomicin -0.011 | [3] 0.019 | [4] -0.046 | [5] 0.013 | rosiglitazone 0.014 | [6] 0.015 | [7] 0.081

PITRM1 isoform 2 (UniProt Q5JRX3)
inactive: [1] 0.048 | [2] 0.166 | epoxomicin -0.029 | [3] 0.074 | [4] -0.084 | [5] 0.023 | rosiglitazone 0.03 | [6] -0.124 | [7] -0.189
active: volasertib 0.489

PRMT8 (UniProt Q9NR22)
Sequence of UniProt Q9NR22 (Q9NR22 whole entry, looked up): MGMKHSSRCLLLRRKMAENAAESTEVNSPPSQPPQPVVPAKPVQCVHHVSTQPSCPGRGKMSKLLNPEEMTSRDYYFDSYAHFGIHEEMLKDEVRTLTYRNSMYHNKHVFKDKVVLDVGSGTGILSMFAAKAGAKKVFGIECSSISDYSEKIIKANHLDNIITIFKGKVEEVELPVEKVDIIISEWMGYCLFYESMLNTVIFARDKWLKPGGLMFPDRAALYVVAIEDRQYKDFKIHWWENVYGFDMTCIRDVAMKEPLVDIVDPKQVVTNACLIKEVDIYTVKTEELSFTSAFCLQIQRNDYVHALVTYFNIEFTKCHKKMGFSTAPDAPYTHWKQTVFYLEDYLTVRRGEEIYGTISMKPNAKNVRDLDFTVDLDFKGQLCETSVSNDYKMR
inactive: [1] 0.019 | volasertib -0.074 | [2] 0.011 | epoxomicin 0.017 | [3] 0.035 | [4] -0.087 | [5] -0.022 | rosiglitazone -0.026 | [6] -0.117 | [7] -0.009

PC (UniProt P11498)
inactive: [1] -0.041 | volasertib -0.069 | [2] 0.067 | epoxomicin 0.041 | [3] -0.082 | [4] -0.217 | [5] 0.027 | rosiglitazone 0.084 | [6] -0.128 | [7] 0.03

POLR2G (UniProt P62487)
inactive: [1] 0.215 | volasertib 0.276 | [2] -0.075 | epoxomicin 0.054 | [3] 0.06 | [4] -0.003 | [5] 0.02 | rosiglitazone -0.01 | [6] 0.002 | [7] 0.081

PSMC5 (UniProt P62195)
active: epoxomicin -0.308
inactive: [1] 0.043 | volasertib 0.178 | [2] -0.002 | [3] 0.024 | [4] 0.039 | [5] -0.029 | rosiglitazone -0.014 | [6] 0.015 | [7] 0.066

PPP2R5A (UniProt Q15172)
active: volasertib -0.295 | [7] -0.305
inactive: [1] -0.099 | [2] 0.097 | epoxomicin 0.067 | [3] 0.012 | [4] -0.046 | [5] 0.072 | rosiglitazone 0.112 | [6] -0.049

PPP2R5E (UniProt Q16537)
active: [1] -0.259 | volasertib -0.404 | [7] -0.99
inactive: [2] -0.025 | epoxomicin -0.034 | [3] -0.009 | [4] -0.165 | [5] 0.018 | rosiglitazone 0.099 | [6] -0.048

RAB11FIP1 (UniProt Q6WKZ4)
active: [7] -0.373
inactive: [1] -0.07 | volasertib -0.105 | [2] 0.023 | epoxomicin 0.122 | [3] 0.015 | [4] -0.063 | [5] 0.021 | rosiglitazone 0.018 | [6] -0.017

POLA2 (UniProt Q14181)
Sequence of UniProt Q14181 (Q14181 whole entry, looked up): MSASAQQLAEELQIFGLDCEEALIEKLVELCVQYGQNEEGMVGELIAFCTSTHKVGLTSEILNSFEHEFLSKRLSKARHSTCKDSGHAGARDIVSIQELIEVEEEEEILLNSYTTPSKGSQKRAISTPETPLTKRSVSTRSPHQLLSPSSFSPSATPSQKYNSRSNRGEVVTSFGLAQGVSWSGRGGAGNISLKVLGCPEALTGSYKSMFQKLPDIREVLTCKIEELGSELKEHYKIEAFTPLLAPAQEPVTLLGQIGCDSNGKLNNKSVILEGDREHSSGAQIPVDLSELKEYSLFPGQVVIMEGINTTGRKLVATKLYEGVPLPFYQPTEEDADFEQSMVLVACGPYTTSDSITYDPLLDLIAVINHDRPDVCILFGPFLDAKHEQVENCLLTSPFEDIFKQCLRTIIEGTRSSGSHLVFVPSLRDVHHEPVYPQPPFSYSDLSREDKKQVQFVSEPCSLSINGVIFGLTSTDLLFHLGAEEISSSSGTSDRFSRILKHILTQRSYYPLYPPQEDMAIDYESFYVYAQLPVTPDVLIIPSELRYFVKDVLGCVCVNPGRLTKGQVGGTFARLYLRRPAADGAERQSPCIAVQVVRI
active: volasertib -0.328
inactive: [1] -0.114 | [2] 0.051 | epoxomicin 0.022 | [3] -0.008 | [4] -0.109 | [5] 0.1 | rosiglitazone 0.061 | [6] -0.057 | [7] -0.22

PPIL1 (UniProt Q9Y3C6)
Sequence of UniProt Q9Y3C6 (Q9Y3C6 whole entry, looked up): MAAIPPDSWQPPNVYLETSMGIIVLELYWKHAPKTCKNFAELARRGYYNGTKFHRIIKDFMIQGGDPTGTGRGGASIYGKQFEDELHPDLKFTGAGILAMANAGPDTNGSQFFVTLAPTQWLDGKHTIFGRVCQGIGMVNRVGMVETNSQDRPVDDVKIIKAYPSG
inactive: [1] 0.014 | volasertib -0.051 | [2] 0.01 | epoxomicin -0.024 | [3] -0.042 | [4] 0.02 | [5] -0.014 | rosiglitazone 0.035 | [6] 0.049 | [7] 0.018

POMK (UniProt Q9H5K3)
Sequence of UniProt Q9H5K3 (Q9H5K3 whole entry, looked up): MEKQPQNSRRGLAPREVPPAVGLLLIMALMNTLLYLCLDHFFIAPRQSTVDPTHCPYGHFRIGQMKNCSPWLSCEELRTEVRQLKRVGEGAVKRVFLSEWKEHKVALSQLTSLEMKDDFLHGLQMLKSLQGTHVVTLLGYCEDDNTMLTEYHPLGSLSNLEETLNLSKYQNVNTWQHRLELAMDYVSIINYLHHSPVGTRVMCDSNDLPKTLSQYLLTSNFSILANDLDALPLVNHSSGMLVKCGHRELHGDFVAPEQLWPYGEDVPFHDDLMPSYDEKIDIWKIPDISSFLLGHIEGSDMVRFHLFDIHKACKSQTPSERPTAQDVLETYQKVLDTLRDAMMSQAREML
inactive: [1] -0.079 | volasertib -0.093 | [2] 0.014 | epoxomicin -0.05 | [3] 0.054 | [4] 0.054 | [5] -0.007 | rosiglitazone 0.012 | [6] 0.023 | [7] -0.082

PSMD2 (UniProt Q13200)
Sequence of UniProt Q13200 (Q13200 whole entry, looked up): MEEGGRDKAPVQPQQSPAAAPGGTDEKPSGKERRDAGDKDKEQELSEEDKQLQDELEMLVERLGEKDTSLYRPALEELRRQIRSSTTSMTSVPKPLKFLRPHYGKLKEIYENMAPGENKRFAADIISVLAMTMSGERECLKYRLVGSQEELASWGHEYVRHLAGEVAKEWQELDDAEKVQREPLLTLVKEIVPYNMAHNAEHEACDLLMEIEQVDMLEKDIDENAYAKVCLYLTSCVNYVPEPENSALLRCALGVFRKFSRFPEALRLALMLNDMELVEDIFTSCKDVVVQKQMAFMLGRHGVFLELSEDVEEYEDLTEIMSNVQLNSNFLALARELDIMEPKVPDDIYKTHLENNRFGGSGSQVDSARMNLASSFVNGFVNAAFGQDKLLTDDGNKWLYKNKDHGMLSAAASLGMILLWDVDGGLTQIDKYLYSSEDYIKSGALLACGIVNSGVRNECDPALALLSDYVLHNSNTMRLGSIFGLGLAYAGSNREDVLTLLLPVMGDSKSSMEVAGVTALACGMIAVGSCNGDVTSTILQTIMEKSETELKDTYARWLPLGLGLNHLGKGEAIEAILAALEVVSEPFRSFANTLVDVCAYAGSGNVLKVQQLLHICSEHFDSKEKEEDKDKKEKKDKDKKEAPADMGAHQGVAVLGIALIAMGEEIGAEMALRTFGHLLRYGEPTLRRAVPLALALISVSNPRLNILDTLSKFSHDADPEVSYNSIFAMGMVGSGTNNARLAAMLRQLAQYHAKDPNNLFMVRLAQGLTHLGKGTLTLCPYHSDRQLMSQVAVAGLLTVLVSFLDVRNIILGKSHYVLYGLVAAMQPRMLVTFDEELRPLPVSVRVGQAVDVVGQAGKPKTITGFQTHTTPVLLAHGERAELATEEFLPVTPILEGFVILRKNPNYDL
inactive: [1] 0.049 | volasertib 0.089 | [2] -0.009 | [3] 0.011 | [4] 0.07 | [5] -0.04 | rosiglitazone -0.024 | [6] 0.021 | [7] 0.055
active: epoxomicin -0.365

PRPF40A (UniProt O75400)
inactive: [1] -0.036 | volasertib -0.216 | [2] 0.089 | epoxomicin 0.022 | [3] -0.096 | [4] 0.065 | [5] 0.036 | rosiglitazone 0.041 | [6] 0.074 | [7] -0.04

PEX16 isoform 2 (UniProt Q9Y5Y5)
inactive: [1] -0.065 | volasertib -0.138 | [2] -0.013 | epoxomicin -0.024 | [3] -0.041 | [4] 0.033 | [5] 0.013 | rosiglitazone 0.062 | [6] -0.127 | [7] -0.124

PLCB3 (UniProt Q01970)
inactive: [1] -0.05 | volasertib -0.037 | [2] 0.044 | epoxomicin 0.009 | [3] 0.026 | [4] -0.08 | [5] 0.02 | rosiglitazone 0.058 | [6] -0.009
active: [7] -0.246

PTP4A1 (UniProt Q93096)
inactive: [1] 0.025 | volasertib 0.019 | [2] 0.036 | epoxomicin 0.065 | [3] 0.029 | [4] -0.055 | [5] -0.044 | rosiglitazone -0.011 | [6] -0.043 | [7] 0.022

PRPF38A (UniProt Q8NAV1)
inactive: [1] -0.029 | volasertib -0.016 | [2] 0 | epoxomicin 0.048 | [3] -0.011 | [4] 0.031 | [5] 0.051 | rosiglitazone 0.031 | [6] -0.037 | [7] -0.081

PEX13 (UniProt Q92968)
Sequence of UniProt Q92968 (Q92968 whole entry, looked up): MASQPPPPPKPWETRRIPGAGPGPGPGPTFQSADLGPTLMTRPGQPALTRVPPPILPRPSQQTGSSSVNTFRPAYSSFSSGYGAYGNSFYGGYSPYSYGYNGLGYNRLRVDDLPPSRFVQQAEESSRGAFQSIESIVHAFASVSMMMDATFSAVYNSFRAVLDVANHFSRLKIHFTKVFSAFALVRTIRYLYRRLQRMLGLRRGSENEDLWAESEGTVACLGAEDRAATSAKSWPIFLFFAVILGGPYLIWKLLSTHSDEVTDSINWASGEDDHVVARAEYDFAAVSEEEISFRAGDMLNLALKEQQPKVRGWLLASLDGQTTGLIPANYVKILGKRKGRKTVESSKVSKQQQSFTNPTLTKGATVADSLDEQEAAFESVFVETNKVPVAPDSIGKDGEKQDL
inactive: [1] -0.053 | volasertib -0.049 | [2] -0.038 | epoxomicin -0.009 | [3] 0.076 | [4] 0.047 | [5] 0.019 | rosiglitazone 0.021 | [6] 0.02 | [7] -0.378

PSMD13 (UniProt Q9UNM6)
inactive: [1] 0.075 | volasertib 0.217 | [2] 0.008 | [3] 0.012 | [4] 0.043 | [5] -0.01 | rosiglitazone 0.009 | [6] 0.02 | [7] 0.038
active: epoxomicin -0.288

PPP1R12C (UniProt Q9BZL4)
inactive: [1] 0.029 | volasertib -0.027 | [2] 0.204 | epoxomicin -0.102 | [3] -0.094 | [4] -0.116 | [5] -0.03 | rosiglitazone -0.031 | [6] 0.013 | [7] 0.029

PBK (UniProt Q96KB5)
active: volasertib -0.601
inactive: [1] -0.18 | [2] 0.121 | epoxomicin -0.005 | [3] -0.086 | [4] -0.026 | [5] 0.091 | rosiglitazone 0.092 | [6] 0.053 | [7] -0.187

PTMA (UniProt P06454)
inactive: [1] -0.167 | volasertib 0.112 | [2] -0.064 | epoxomicin 0.2 | [3] 0.017 | [4] -0.009 | [5] -0.01 | rosiglitazone -0.032 | [6] -0.027 | [7] -0.052

PIR (UniProt O00625)
inactive: [1] -0.041 | volasertib -0.069 | [2] -0.028 | epoxomicin 0.034 | [3] 0.097 | [4] -0.006 | [5] 0.031 | rosiglitazone 0.02 | [6] -0.06 | [7] -0.052
